Assay results taken from PubChem BioAssay AID743280 (The Scripps Research Institute Molecular Screening Center, 2014).
Hit rate of the full screen: of about 2,000 compounds, about 680 (34%) were called active. Not all results are given here. Unmarked numbers belong to inactive results.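 The calls were made as follows: active = mean inhibition across triplicates above the hit cutoff set in the earlier primary screen (cut at about 19% in these data); inactive = the rest.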

The molecules below were run against Group 3 secretory phospholipase A2 (Homo sapiens) (UniProt Q9NZ20) (assay: human group III sPLA2 inhibitors, confirmation, biochemical, QFRET, triplicate (AID 743280;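 also: 0% = enzyme with DMSO and 100% = DMSO wells lacking enzyme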)). Settings: recombinant hGIII-sPLA2, BODIPY PC-A2 QFRET fluorescence; at 12.2 µM; active compounds read high.
Sequence of Group 3 secretory phospholipase A2 (Homo sapiens) (Q9NZ20 whole entry, looked up): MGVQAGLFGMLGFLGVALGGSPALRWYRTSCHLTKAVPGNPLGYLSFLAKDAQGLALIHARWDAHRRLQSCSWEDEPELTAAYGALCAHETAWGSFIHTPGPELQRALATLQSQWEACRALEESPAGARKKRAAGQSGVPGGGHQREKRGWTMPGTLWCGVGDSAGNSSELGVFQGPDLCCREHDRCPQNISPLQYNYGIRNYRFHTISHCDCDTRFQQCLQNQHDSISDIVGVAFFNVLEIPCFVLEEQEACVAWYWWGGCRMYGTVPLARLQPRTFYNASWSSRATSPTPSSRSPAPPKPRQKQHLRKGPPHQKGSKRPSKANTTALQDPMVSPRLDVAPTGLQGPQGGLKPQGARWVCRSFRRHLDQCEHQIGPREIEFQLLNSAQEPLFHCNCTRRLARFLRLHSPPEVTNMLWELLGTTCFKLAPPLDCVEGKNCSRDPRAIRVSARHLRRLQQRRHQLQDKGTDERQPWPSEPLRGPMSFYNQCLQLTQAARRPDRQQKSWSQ

Which inhibition does the source give for `Cc1ccc(-c2csc(NNC(=O)c3ccccc3)n2)cc1` here?
Its inhibition is 56.7% (active).

`C/C(=N\NC(=S)Nc1ccc(C)cc1)c1cc2ccccc2o1` was tested. Which inhibition did it give?
The inhibition was 40.2% (active).

Which inhibition does the source give for `C=CCNc1scc(-c2ccccc2)[n+]1CC=C` here?
Its inhibition is 10.9%.

`O=C(Nc1cccc(F)c1)c1cc(-c2ccco2)nc2ccccc12` was tested. Which inhibition did it give?
The inhibition was 9.4%.

Which inhibition does the source give for `NC(Cc1ccccc1)c1csc(Nc2cc(Oc3ccccc3)ncn2)n1` (stereo not given) here?
Its inhibition is 9.47%.

How did the inhibition turn out when `COc1ccc(NC(=O)C2C3C=CC(C3)C2C(=O)NCc2ccccn2)c(OC)c1` (stereo not given) was run?
The inhibition was 1.31%.

`COc1cc(/C=N/n2c(C)n[nH]c2=S)ccc1OCc1ccccc1` was tested. Which inhibition did it give?
Its inhibition is 6.69%.

`Nc1ccc2c(c1)C(O)c1ccc(Cl)cc1-2` (stereo not given) was tested. Which inhibition did it give?
The inhibition was 26.1% (active).

For `COc1cc(OC)cc(C2=Cc3ccccc3C(CC(=O)c3ccco3)N2c2ccc(-c3cnc(OC)nc3)cc2)c1` (stereo not given), which inhibition is on record?
Its inhibition is 1.48%.

With `COCCn1c(SCC(=O)Nc2cc(OC)ccc2OC)nc2c(c1=O)SC(C)C2` (stereo not given) as the molecule, how does the inhibition read?
The inhibition was -3.55%.

With `Brc1ccccc1C1Nc2cccc3cccc(c23)N1` as the molecule, how does the inhibition read?
The inhibition was 58.1% (active).

`Cc1cc(-n2nc(C)cc2C)n2ncc(-c3ccccc3)c2n1` was tested. Which inhibition did it give?
The inhibition was 14.7%.

With `O=C(NNC(=S)Nc1ccc(Br)cc1Cl)c1ccco1` as the molecule, how does the inhibition read?
Its inhibition is 32.4% (active).

With `COc1ccnc(NC(=S)N2CCN(c3ncc(C(F)(F)F)cc3Cl)CC2)c1` as the molecule, how does the inhibition read?
Its inhibition is 19%.

For `CCNC(=S)Nc1ccc(OC(F)(F)F)cc1`, which inhibition is on record?
The inhibition was 10.7%.

Which inhibition does the source give for `Cn1cc(Cl)c(C(=O)NNC(=S)Nc2cccc(Cl)c2)n1` here?
The inhibition was 42.3% (active).

With `CCOC12CC(C)(C)CC(C)(CC3=C1C(=O)CC(C)(C)C3)C2` (stereo not given) as the molecule, how does the inhibition read?
The inhibition was 0.63%.

How did the inhibition turn out when `CC(=O)/C(=N\Nc1ccc(Cl)cc1Cl)Sc1cccc2cccnc12` was run?
Its inhibition is -6.23%.

`COc1ccc(Cl)cc1C(=O)NNC(=S)NC1CCCC1` was tested. Which inhibition did it give?
The inhibition was 38.5% (active).

How did the inhibition turn out when `N#CC1(Nc2ccc(-c3ccc(Cl)cc3)cc2)CCCC1` was run?
Its inhibition is 24.4% (active).

How did the inhibition turn out when `CC1=CC(C)(C)NC(=S)N1c1ccccc1` was run?
The inhibition was 14.3%.

Which inhibition does the source give for `C/C(=N\Nc1ccc(Cl)nn1)c1ccccc1O` here?
Its inhibition is 7.83%.

With `Cc1c(Cl)cccc1NC(=S)NCc1ccc2c(c1)OCO2` as the molecule, how does the inhibition read?
The inhibition was 13.1%.

For `Cc1nnc(Sc2nc3c(c(=O)[nH]c(=O)n3C)n2Cc2ccccc2)s1`, which inhibition is on record?
Its inhibition is -3.34%.

How did the inhibition turn out when `COc1ccc(C(=O)NNC(=S)NC(=O)c2ccccc2)cc1` was run?
Its inhibition is 22.1% (active).

Which inhibition does the source give for `C=CCn1c(C23CC4CC(CC(C4)C2)C3)n[nH]c1=S` here?
The inhibition was 27.1% (active).

For `CC(Oc1ccc2ccccc2c1)C(=O)NNC(=S)NC(=O)c1ccco1` (stereo not given), which inhibition is on record?
Its inhibition is 22.6% (active).

How did the inhibition turn out when `Cc1c(C(=O)N/N=C/c2ccccc2)[nH]c2c([N+](=O)[O-])cccc12` was run?
Its inhibition is -5.71%.

`S=c1[nH]nc(-c2ccco2)n1/N=C/c1ccccc1` was tested. Which inhibition did it give?
Its inhibition is 13.8%.

For `CCOC(=O)NC(=O)/C(C#N)=C\c1ccccc1`, which inhibition is on record?
The inhibition was -5.62%.

How did the inhibition turn out when `CCc1cccc(CC)c1NC(=S)NCc1ccc2[nH]c(C)cc2c1` was run?
The inhibition was -6.2%.

For `CCOC(=O)C1(Cc2cccc(OC)c2)CCCN(C(=O)CCSC)C1` (stereo not given), which inhibition is on record?
The inhibition was 2.05%.

For `Cc1ccc(NC(=S)NNC(=O)CSc2nnc(SCc3ccccc3Cl)s2)cc1`, which inhibition is on record?
Its inhibition is 3%.

With `Cc1sc2nc(SCC(=O)c3ccc(O)c(O)c3)n(Cc3ccco3)c(=O)c2c1C` as the molecule, how does the inhibition read?
Its inhibition is -10.3%.

Which inhibition does the source give for `O=C(NNC(=S)NC1CCCCC1)c1ccccc1Cl` here?
The inhibition was 31.4% (active).

How did the inhibition turn out when `Cc1cc(-c2n[nH]c(=S)n2-c2ccc(C)c(C)c2)no1` was run?
The inhibition was 24.4% (active).

Which inhibition does the source give for `CCCCOc1ccc(CSC(=N)N)cc1[N+](=O)[O-]` here?
Its inhibition is 25.2% (active).

How did the inhibition turn out when `CC(C)c1ccc(Nc2nnc(SCC(=O)c3nnc(-c4ccccc4)o3)s2)cc1` was run?
Its inhibition is 6.4%.

How did the inhibition turn out when `O=C(CCl)NNc1cccc(Cl)n1` was run?
Its inhibition is 74.6% (active).

`Cc1cccc(C)c1NC(=O)CN1C(=O)C(C)Oc2ccccc21` (stereo not given) was tested. Which inhibition did it give?
The inhibition was 3.96%.

How did the inhibition turn out when `COc1ccc2c(c1)c(=Cc1ccc(N(C)C)cc1)c1cc(-c3ccccc3)[n+](C)n12` was run?
Its inhibition is 45.1% (active).

With `CCOc1ccc(/C=N/NC(N)=S)cc1` as the molecule, how does the inhibition read?
The inhibition was 12.7%.

`Cc1cccc(NC(=S)NCCN(C2CCCCC2)C2CCCC2)c1` was tested. Which inhibition did it give?
Its inhibition is 15.1%.

For `CCc1cc(-c2n[nH]c(=S)n2CC(C)C)cs1`, which inhibition is on record?
Its inhibition is 24.9% (active).

How did the inhibition turn out when `O=C(CSc1nc2ccccc2n1Cc1ccccc1)NNC(=S)Nc1ccccc1` was run?
Its inhibition is 15.2%.
